# Reference: PubChem BioAssay AID624351 (Southern Research Specialized Biocontainment Screening …, 2012)
# In all, about 2,400 compounds went through this assay and about 1,400 (58%) were called active.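 How the source made its calls: active means inhibition of 30% or more at any tested dose; inconclusive means primary hits over the limit that were never retested; inactive means the rest.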 The set was probably picked from earlier hits. The list shows a part of the results.
# Assay: ADP Hunter readout inhibition without MgcRacGAP – biochemical, coupled enzyme counter-screen, artefact control for MgcRacGAP inhibitor project, dose response (AID 624351);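 further: signal is the ADP detection kit reading of free GDP without any GAP enzyme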;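 on inhibition: 0% = median positive control wells and 100% = median negative control wells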
# Settings: fluorescence, no MgcRacGAP; series mostly up to 80 µM; inhibition: at the top concentration
SMILES,inhibition,IC50
Cc1nc(C)c(CC(=O)N/N=C/c2ccc(O)cc2)c(=O)[nH]1,,75.8 µM (active)
CN(C)/C=C1\NC(=S)N(c2ccccc2)C1=O,,71.9 µM (active)
CN(C)c1ccc(Nc2ccc([N+](=O)[O-])cn2)cc1,,70.9 µM (active)
COc1cc(/C=N/NC(=S)NC2CC3CCC2C3)ccc1O (stereo not given),,55.3 µM (active)
CC(=O)Nc1ccc(OC(=O)c2ccc(Br)c([N+](=O)[O-])c2)cc1,9.25% (inactive),
O=C1/C(=C\c2ccc(O)c(O)c2)N=C2CCCCCN12,,18.3 µM (active)
O=C1Nc2ccccc2C1=Nc1ccc2[nH]c3ccccc3c2c1,,23.4 µM (active)
Cc1cc(C)c(C#N)c(SCS(=O)Cc2ccc(Cl)cc2)n1 (stereo not given),2.15% (inactive),
CCOCCCNC(=O)CN1CCN(c2ccc(F)cc2)CC1,3.62% (inactive),
CN(C)c1ccc(-n2cccc2/C=C/[N+](=O)[O-])cc1,-0.44% (inactive),
COc1cc(/C=N/Nc2ncc(C(F)(F)F)cc2Cl)cc(OC)c1O,28.1% (inactive),
O=c1c2ccc(F)cc2sn1-c1ccccc1,22.8% (inactive),
O=C(c1c(Cl)cccc1Cl)N1CCN(c2cccc3[nH]ccc23)CC1,,50.9 µM (active)
COCCCNc1nc(=S)[nH]c2cc(OC)c(OC)cc12,,74.1 µM (active)
CC(NS(=O)(=O)c1ccc(Cl)cc1)C(=O)OCC(=O)Nc1ccc(N(C)C)cc1 (stereo not given),,70.6 µM (active)
O=C(CNC(=O)c1ccco1)N/N=C/c1ccc(O)cc1O,,78.5 µM (active)
OC1CNc2c(ccc3ccccc23)C1 (stereo not given),,16.5 µM (active)
COc1ccc(NC2CCCN(C(=O)c3ccccc3C(F)(F)F)C2)cc1 (stereo not given),,76.2 µM (active)
COc1ccc2c(c1)-c1nc(N)sc1CC2,,42.2 µM (active)
CCN1CCN(CCCCOc2ccccc2F)CC1,22.8% (inactive),
Cc1nnc(N=c2ssnc2Cl)o1,15.3% (inactive),
Brc1cccc(OCCN2CCOCC2)c1,17.5% (inactive),
COc1ccccc1NS(=O)(=O)c1cc(N)ccc1N1CCCC1,,75.2 µM (active)
CCOC(=O)Nc1ccc(OC(=O)Oc2ccc(NC(=O)OCC)cc2)cc1,,41.3 µM (active)
Nc1ccc(N2CCOCC2)c(Cl)c1,,51.3 µM (active)
CCN1/C(=C\c2ccc3ccccc3[n+]2CC)Sc2cc(C)ccc21,11.5% (inactive),
O=C(O)c1ccc(-c2ccc(/C=c3/sc4nc5ccccc5n4c3=O)o2)cc1Cl,7.6% (inactive),
CN1CCCCCC1=Nc1ccccc1C#N,22.3% (inactive),
Oc1ccc(-c2csc(Nc3ccccn3)n2)cc1,,79.7 µM (active)
Cc1cccc(NC2=C(C#N)C(=O)NC3(CCCC3)S2)c1,0.64% (inactive),
